The panel holds about 83,000 compounds, 20% with a hit somewhere; the sample as a whole holds those more often.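 Compound tested at a single concentration for 48 hours in 96-well plates; a percent growth value below 10 was scored as active.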 A number with no mark means an inactive call. Calls of active or inactive are those of the source.

This is an account of results in PubChem BioAssay (NCI).

Assay in all cases: NCI-60 one-dose screen, 48 h (100 = growth as untreated, 0 = no growth, -100 = all killed)
Common to all, as to details: 10 µM unless noted

Assay [1] relates to NCI-H23 lung.
In assay [2] the test system is NCI-H226 lung.
The subject of assay [3] is NCI-H322M lung.
In assay [4] the test system is HOP-62 NSCLC.
Assay [5] deals with NCI-H460 lung.
Assay [6] relates to HOP-92 NSCLC.
Assay [7] has as its system NCI-H522 lung.
Assay [8] has as its system A549/ATCC NSCLC.
Assay [9] has as its system 786-0 renal.
Assay [10] deals with COLO 205 colon.

As to `Cc1ccc(-c2cc(-c3ccc(Cl)cc3)nc(NC(=O)c3cccnc3)n2)cc1`, the growth was 96.5% in assay [1]; 98.6% in assay [2]; 98.5% in assay [3]; 114% in assay [4]; 102% in [5]; 117% in assay [6]. Also, the growth in assay [7] was 93.5%; in assay [8], 105%; in assay [9] it was 102%.

Regarding `CCc1n(Cc2ccc3ccccc3c2)cc[n+]1Cc1ccc2ccccc2c1`, the growth in assay [1] is -14.6% (active); in assay [2] it was 6.75% (active); in [3] it was 44.3%; in assay [4], 11.9%; in [5], 5.54% (active); in assay [6], -31.4% (active). The growth in [7] is -25.4% (active); in [8] it was 28.5%; in [9], 35.7%.

As to `O=C(Cn1c(=O)sc2nc3ccccc3nc21)Nc1ncc(Cc2cccc(Cl)c2Cl)s1`, the growth is 97.1% in [1]; 86.5% in [2]; 97.1% in assay [3]; 97.2% in assay [4]; 104% in [5]; 100% in assay [6]. Also, the growth is 82.5% in assay [7], 99.6% in assay [8] and 99.8% in assay [9].

On to `CN1CCN(Cc2ccc(NC(=O)c3cncc(C#Cc4cnc(N)c5ccccc45)c3)cc2C(F)(F)F)CC1`, for which the growth in assay [1] is -74.1% (active); in [2], -91% (active); in assay [3] it was -87.1% (active); in [4] it was -74.7% (active); in [5], -77.3% (active); in assay [6], -74.4% (active). Also, the growth in [7] was -73.2% (active); in [8] it was -89.1% (active); in assay [9], -79.6% (active); in assay [10], -78.1% (active).

As for `COc1ccc2c(O)c(/C=C3\N=Nc4ccccc43)oc2c1C[C@@H]1CCNC[C@H]1F`, the growth was 70.2% in [1]; 58.3% in [2]; 87.6% in assay [3]; 71.4% in [4]; 11.2% in assay [5]; 65.1% in assay [6]. The growth is 58.1% in assay [7], 35.8% in assay [8] and -62.9% (active) in [9].

Take `O=C(O)CCCN1C(=O)/C(=C/C(Cl)=C/c2ccccc2)SC1=S`: the growth in [1] is 31.3%; in assay [2], 41.9%; in [3], 77.2%; in assay [4] it was 88%; in assay [5], 57.4%; in [6] it was 14.2%. For the same compound, the growth in assay [7] is 12.2%; in [8], 65%; in assay [9] it was -11.5% (active).

As to `COc1cc(CNC(=O)/C=C/C=C/c2ccc3c(c2)OCO3)ccc1OCc1cn(-c2ccc(C)c(C)c2)nn1`, the growth in assay [1] was 66.8%; in assay [2], 47.8%; in [3] it was 82.3%; in [4], 92.5%; in assay [5], 85%; in [6], -4.29% (active). Also, the growth was 59.5% in assay [7], 80.4% in assay [8] and 106% in assay [9].

Turning to `Cc1ccc(-c2nn(-c3ccccc3)cc2C=C2C(=O)ON=C2C(C)C)cc1`, the growth in assay [1] is 89.2%; in assay [2], 95.3%; in [3] it was 91.2%; in assay [4], 88.6%; in [5], 80%; in assay [6] it was 86%. The growth in assay [7] is 74%; in assay [8], 86.8%; in assay [9], 78.7%.

For the compound `O=C1N[C@@H]2NC(=[N+]3CCOCC3)N[C@@H]2N1`, the growth is 103% in assay [1]; 94.8% in assay [2]; 96.3% in assay [3]; 103% in [4]; 104% in assay [5]; 120% in assay [6]. Besides, the growth in [7] was 92.9%; in assay [8] it was 101%; in [9], 98.8%.

Take `O=C(/C=C/c1cn(-c2ccccc2)nc1-c1ccc([N+](=O)[O-])cc1)c1ccc(Cl)cc1`: the growth in assay [1] is 48.4%; in [2], 39%; in [3], 75.1%; in assay [4], 24.5%; in [5], 29.1%; in assay [6], 58.5%. In addition, the growth was 23.3% in assay [7], 61.8% in [8], -92.5% (active) in assay [9] and 40.2% in assay [10].

Take `COc1cc(/C=C\c2cc(/C=C\c3ccc(O)c(OC)c3)n(C(=O)COc3ccc(Cl)cc3Cl)n2)ccc1O`: the growth is 14.1% in [1]; 26.5% in [2]; 40.8% in assay [3]; 11.3% in assay [4]; 9.28% (active) in assay [5]; 12.5% in [6]. Further, the growth is -28.7% (active) in [7], 10.6% in assay [8] and 13.7% in [9].

As for `COC(=O)c1ccc2c(c1)C(=O)c1c-2n(CCCN)c(=O)c2cc([N+](=O)[O-])ccc12`, the growth in assay [1] is -53.8% (active); in [2] it was -73.4% (active); in assay [3], -84.3% (active); in [4], -93.2% (active); in assay [5], -100% (active); in [6], -88.1% (active). The figures for the growth in assay [7], in [8] and in assay [9] were -78.2% (active), -94% (active) and -98.5% (active), respectively.

Consider `CCOC(=O)c1cc(-c2ccc([N+](=O)[O-])cc2)n(-c2ccc(C(=O)O)c(O)c2)c1C`, for which the growth in [1] is 58.8%; in [2], 83.5%; in [3] it was 103%; in [4] it was 103%; in assay [5] it was 65.2%; in assay [6] it was 49.6%. In addition, the growth in assay [7] is 9.5% (active); in [8], 47.7%; in [9], 71.3%.

As to `O=[N+]([O-])c1ccc(S(=O)(=O)N2CCN(C3=NS(=O)(=O)c4ccccc4N3c3ccccc3)CC2)cc1`, the growth in assay [1] was 87.2%; in assay [2] it was 104%; in [3], 99.6%; in assay [4], 99.7%; in assay [5] it was 115%; in assay [6], -0.794% (active). The growth in [7] was 94.5%; in assay [8] it was 96.3%; in assay [9], 96.7%.

Regarding `CCCCCCNC(=O)Oc1ccc(/C(=C(/C)Cc2ccc(OC)cc2)c2ccc(OCCCN(C)C)cc2)cc1`, the growth in assay [1] is 70.7%; in assay [2] it was 90.5%; in [3], 70.5%; in assay [4], 76%; in assay [5] it was -52.7% (active); in assay [6], 25%. In addition, the growth was 36.4% in assay [7], 31.9% in assay [8] and 44.5% in assay [9].

For the compound `N#C/C(=C\c1ccc2ccccc2c1)c1cc2ccccc2[nH]1`, the growth was 48.8% in assay [1]; 67.9% in assay [2]; 63.3% in assay [3]; 40.4% in assay [4]; 13.3% in assay [5]; 41.5% in [6]. Further, the growth in assay [7] was 1.83% (active); in assay [8], 51.1%; in assay [9] it was 41.1%.

Regarding `Cc1ccccc1/C=C1\CN(C(=O)OC(C)(C)C)C/C(=C\c2ccccc2C)C1=O`, the growth in [1] was 8.22% (active); in assay [2], 42.2%; in assay [3] it was 80.9%; in assay [4], 48.2%; in [5], -38.3% (active); in [6], 82.6%. Moreover, the growth in assay [7] is 20.8%; in assay [8] it was 49.1%; in [9] it was 25.8%.

For `O=C1/C(=C/c2ccc(Cl)c(Cl)c2)CN(C(=O)C(Cl)Cl)C/C1=C\c1ccc(Cl)c(Cl)c1`, the growth is -66.3% (active) in [1]; -31.2% (active) in assay [2]; -22.8% (active) in assay [3]; -21.8% (active) in [4]; -55.8% (active) in assay [5]; -53% (active) in [6]. Besides, the growth in [7] was -35.1% (active); in assay [8], 7.18% (active); in [9], -90.7% (active).

Regarding `C=CCc1c2c(c(OC)c3ccoc13)C(=O)/C(=C/c1ccccc1OC)O2`, the growth is 19.7% in [1]; 72.8% in assay [2]; 65.9% in assay [3]; 80% in assay [4]; 31.3% in assay [5]; 58.8% in assay [6]. Moreover, the growth in [7] was 48.5%; in assay [8] it was 60.2%; in assay [9] it was 94.1%; in assay [10] it was 104%.

Regarding `CCN1CCN(c2cc(C(=O)Nc3nc(-c4cc(OC)c(OC)c(OC)c4)cs3)cc(C(F)(F)F)c2)CC1`, the growth is 79.4% in [1]; 86.8% in assay [2]; 78% in [3]; 82.7% in assay [4]; 57.3% in [5]; 42.2% in [6]. Moreover, the values for the growth in [7], in assay [8] and in [9] were 67.6%, 81.1% and 49.1%, respectively.

Regarding `O=C(Nc1ccc(NC(=O)c2cc(=O)[nH]c3ccccc23)cc1)Nc1cccc(C(F)(F)F)c1`, the growth is 62.3% in assay [1]; 87.9% in assay [2]; 62.5% in [3]; -7.24% (active) in assay [4]; 15.3% in [5]; 42.6% in assay [6]. The growth in assay [7] was 72.3%; in assay [8] it was 86.3%; in assay [9] it was 99.3%.

`CCO/C=N/C1=C(C#N)C(c2ccc(OC)cc2)c2sc3c(F)cccc3c2O1` (stereo not given): the growth is 48.9% in assay [1]; 63% in [2]; 51.5% in assay [3]; 49.5% in assay [4]; 12.7% in assay [5]; 62.6% in [6]. The growth in [7] is 0.128% (active); in [8], 43.3%; in assay [9], 33.3%.

For the compound `Nc1ncnc2c1N=C(c1ccc(Cl)cc1)CC(c1ccc3c(c1)OCO3)N2` (stereo not given), the growth in [1] was 100%; in assay [2] it was 90.8%; in assay [3], 112%; in assay [4] it was 88.1%; in [5], 103%; in assay [6], 59.8%. In addition, the growth is 89.7% in [7], 98.4% in [8] and 91.6% in assay [9].

Turning to `CNC(=O)c1cc(Oc2ccc3c(c2)sc2nc(-c4cc(OC)c(OC)c(OC)c4)cn23)ccn1`, the growth was 61.1% in assay [1]; 49% in assay [2]; 72.5% in assay [3]; 66.8% in assay [4]; 66.2% in assay [5]; 15.8% in assay [6]. The growth in [7] is 50.4%; in assay [8], 63.6%; in assay [9] it was 68.1%.

Consider `O=S(=O)(Nc1ccccc1)c1ccc(C2CC3(Cl)C(Cl)=C(Cl)C2(Cl)C3(Cl)Cl)cc1` (stereo not given), for which the growth in [1] is 22.1%; in [2], 74.3%; in assay [3], 61.5%; in assay [4] it was 51.4%; in assay [5] it was 21.1%; in assay [6], -10.3% (active). The values for the growth in [7], in assay [8] and in assay [9] were 29.9%, 30.2% and 32.4%, respectively.

Turning to `CC(C)(C)n1cc(-c2ccnc(NCCNS(=O)(=O)c3cccc(F)c3)c2)c(-c2ccccc2)n1`, the growth in assay [1] was 79.1%; in assay [2], 90.1%; in assay [3], 97.8%; in assay [4] it was 101%; in assay [5] it was 90.7%; in assay [6] it was 3.59% (active). In addition, the growth was 79.8% in [7], 79.9% in assay [8] and 81.2% in assay [9].

For `CCCCC[C@@H]1Cc2cc(O)c(C(=O)O)c3c2[C@H](C[C@]2(OC[C@@H](CC(=O)[C@@](C)(CC)C(=O)OC)[C@@H]2C)O3)O1`, the growth in [1] was 112%; in assay [2], 92.1%; in [3] it was 105%; in [4], 117%; in assay [5], 109%; in [6], 113%. The figures for the growth in [7], in assay [8] and in assay [9] were 117%, 107% and 108%, respectively.

`Cc1cccc(Cl)c1NC(=O)c1ccc2nc(NC(=O)NCCN(C)C)sc2c1`: the growth in assay [1] is 103%; in assay [2], 100%; in assay [3], 101%; in assay [4], 60.3%; in assay [5], 107%; in [6], 64.1%. In addition, the growth in assay [7] was 77.5%; in [8] it was 102%; in assay [9], 87.7%.
